# Source: article PMC8384837, “Expanding the binding specificity for RNA recognition by a PUF domain”
# Key:
# Assay in all cases: yeast three-hybrid, YBZ-1, SC-Leu-His + 0.5 mM 3-AT, 4 days
# Conditions in all cases: tags: N-Gal4 AD-HA kept; label: inside an RPR1-promoter hybrid RNA with tandem MS2 sites; ssRNA
# PUM1 PUF domain R4-FNI = PUM1 PUF domain R4-FNI (Homo sapiens, UniProt Q14671 828-1176, N971F;H972N;Q975I)
# In short: (§1)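 Each repeat of the Pumilio-1 PUF domain was randomized at its three base-contacting residues, and these libraries were co-expressed from a centromeric plasmid with matching RNA elements in strain YBZ-1. After four days on SC-Leu (input) or SC-Leu-His + 0.5 mM 3-AT (selection), the repeat regions were PCR-amplified and Illumina-sequenced. The interaction score compares variant frequency between input and selection as a log change, computed in log2 with a pseudocount of 1 for absent variants.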
# PUM1 PUF domain R1-GYK = PUM1 PUF domain R1-GYK (Homo sapiens, UniProt Q14671 828-1176, S863G;R864Y;Q867K)
# In short: as §1
# PUM1 PUF domain R6-IWK = target: T1, PUM1 PUF domain R6-IWK (Homo sapiens, UniProt Q14671 828-1176, N1043I;Y1044W;Q1047K)
# T1 sequence: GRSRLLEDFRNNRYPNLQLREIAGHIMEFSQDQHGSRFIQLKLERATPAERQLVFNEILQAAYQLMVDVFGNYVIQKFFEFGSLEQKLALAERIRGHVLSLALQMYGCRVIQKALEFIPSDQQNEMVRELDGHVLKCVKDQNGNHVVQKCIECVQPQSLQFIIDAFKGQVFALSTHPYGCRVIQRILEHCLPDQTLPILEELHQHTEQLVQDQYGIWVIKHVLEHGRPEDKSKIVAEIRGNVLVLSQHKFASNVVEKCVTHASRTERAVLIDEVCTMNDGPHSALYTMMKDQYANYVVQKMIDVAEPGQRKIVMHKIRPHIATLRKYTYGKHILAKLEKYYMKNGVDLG
# In short: as §1
# PUM1 PUF domain R1-RLV = PUM1 PUF domain R1-RLV (Homo sapiens, UniProt Q14671 828-1176, S863R;R864L;Q867V)
# In short: as §1
# PUM1 PUF domain R5-KRS = PUM1 PUF domain R5-KRS (Homo sapiens, UniProt Q14671 828-1176, C1007K;Q1011S)
# Chain of PUM1 PUF domain R5-KRS (Q14671 828-1176 C1007K/Q1011S): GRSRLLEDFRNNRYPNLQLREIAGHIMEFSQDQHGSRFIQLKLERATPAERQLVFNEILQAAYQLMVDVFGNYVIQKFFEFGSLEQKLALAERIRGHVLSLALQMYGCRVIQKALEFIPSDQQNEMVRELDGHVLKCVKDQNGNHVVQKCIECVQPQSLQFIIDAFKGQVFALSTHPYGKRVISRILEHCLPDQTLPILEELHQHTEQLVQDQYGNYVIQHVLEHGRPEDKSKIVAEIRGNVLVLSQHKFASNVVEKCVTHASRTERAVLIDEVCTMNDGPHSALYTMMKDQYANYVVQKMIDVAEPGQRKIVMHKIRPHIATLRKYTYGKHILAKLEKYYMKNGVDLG
# In short: as §1
# PUM1 PUF domain R4-MFN = PUM1 PUF domain R4-MFN (Homo sapiens, UniProt Q14671 828-1176, N971M;H972F;Q975N)
# In short: as §1
# PUM1 PUF domain R3-VRS = PUM1 PUF domain R3-VRS (Homo sapiens, UniProt Q14671 828-1176, C935V;Q939S)
# In short: as §1
# PUM1 PUF domain R3-RCD = PUM1 PUF domain R3-RCD (Homo sapiens, UniProt Q14671 828-1176, C935R;R936C;Q939D)
# In short: as §1
# PUM1 PUF domain R5-NVA = PUM1 PUF domain R5-NVA (Homo sapiens, UniProt Q14671 828-1176, C1007N;R1008V;Q1011A)
# In short: as §1
# PUM1 PUF domain R7-TVV = PUM1 PUF domain R7-TVV (Homo sapiens, UniProt Q14671 828-1176, S1079T;N1080V;E1083V)
# In short: as §1
sequence,measurement,setting,value
GGCUAGAACUAGUGGAUCCCCCGGCGCCCGGCGGCUCGAGCCCGGGUAAGUGUAUAUAGUCUGCAUGCCGCCGGGCGCCAUGCCUGCAGGUCGACUCUAGAAAACAUG,binding signal,PUM1 PUF domain R4-FNI,2.63 log2 enrichment (interaction score)
GGCUAGAACUAGUGGAUCCCCCGGCGCCCGGCGGCUCGAGCCCGGGUAAGUGUAAAUGGUCUGCAUGCCGCCGGGCGCCAUGCCUGCAGGUCGACUCUAGAAAACAUG,binding signal,PUM1 PUF domain R1-GYK,0.96 log2 enrichment (interaction score)
GGCUAGAACUAGUGGAUCCCCCGGCGCCCGGCGGCUCGAGCCCGGGUAAGUGAAAAUAGUCUGCAUGCCGCCGGGCGCCAUGCCUGCAGGUCGACUCUAGAAAACAUG,binding signal,PUM1 PUF domain R6-IWK,5.15 log2 enrichment (interaction score)
GGCUAGAACUAGUGGAUCCCCCGGCGCCCGGCGGCUCGAGCCCGGGUAAGUGUAAAUCGUCUGCAUGCCGCCGGGCGCCAUGCCUGCAGGUCGACUCUAGAAAACAUG,binding signal,PUM1 PUF domain R1-GYK,5.06 log2 enrichment (interaction score)
same,binding signal,PUM1 PUF domain R1-RLV,2.36 log2 enrichment (interaction score)
GGCUAGAACUAGUGGAUCCCCCGGCGCCCGGCGGCUCGAGCCCGGGUAAGUGUAAAUAGUCUGCAUGCCGCCGGGCGCCAUGCCUGCAGGUCGACUCUAGAAAACAUG,binding signal,PUM1 PUF domain R5-KRS,1.71 log2 enrichment (interaction score)
same,binding signal,PUM1 PUF domain R4-MFN,2.97 log2 enrichment (interaction score)
same,binding signal,PUM1 PUF domain R3-VRS,3.88 log2 enrichment (interaction score)
same,binding signal,PUM1 PUF domain R6-IWK,2.18 log2 enrichment (interaction score)
GGCUAGAACUAGUGGAUCCCCCGGCGCCCGGCGGCUCGAGCCCGGGUAAGUGUAAUUAGUCUGCAUGCCGCCGGGCGCCAUGCCUGCAGGUCGACUCUAGAAAACAUG,binding signal,PUM1 PUF domain R3-RCD,3.1 log2 enrichment (interaction score)
GGCUAGAACUAGUGGAUCCCCCGGCGCCCGGCGGCUCGAGCCCGGGUAAGUGUAAAUUGUCUGCAUGCCGCCGGGCGCCAUGCCUGCAGGUCGACUCUAGAAAACAUG,binding signal,PUM1 PUF domain R1-RLV,2.9 log2 enrichment (interaction score)
GGCUAGAACUAGUGGAUCCCCCGGCGCCCGGCGGCUCGAGCCCGGGUAAGUGUUAAUAGUCUGCAUGCCGCCGGGCGCCAUGCCUGCAGGUCGACUCUAGAAAACAUG,binding signal,PUM1 PUF domain R5-KRS,3.41 log2 enrichment (interaction score)
same,binding signal,PUM1 PUF domain R5-NVA,3.11 log2 enrichment (interaction score)
GGCUAGAACUAGUGGAUCCCCCGGCGCCCGGCGGCUCGAGCCCGGGUAAGUUUAAAUAGUCUGCAUGCCGCCGGGCGCCAUGCCUGCAGGUCGACUCUAGAAAACAUG,binding signal,PUM1 PUF domain R7-TVV,3.71 log2 enrichment (interaction score)
GGCUAGAACUAGUGGAUCCCCCGGCGCCCGGCGGCUCGAGCCCGGGUAAGUGUCAAUAGUCUGCAUGCCGCCGGGCGCCAUGCCUGCAGGUCGACUCUAGAAAACAUG,binding signal,PUM1 PUF domain R5-KRS,3.74 log2 enrichment (interaction score)
GGCUAGAACUAGUGGAUCCCCCGGCGCCCGGCGGCUCGAGCCCGGGUAAGUGUAAGUAGUCUGCAUGCCGCCGGGCGCCAUGCCUGCAGGUCGACUCUAGAAAACAUG,binding signal,PUM1 PUF domain R3-RCD,2.53 log2 enrichment (interaction score)
same,binding signal,PUM1 PUF domain R3-VRS,0.45 log2 enrichment (interaction score)
